± gives the standard deviation of the averaged measurements.
How the values were obtained:
[1] = test system: DLD1; test: cell viability (CellTiter-Glo) relative to plate median (fraction of plate median); higher = more viable cells; settings: 5 µM; treatment time 24 h; reporter: 7TFP
How it was run: (§1)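 Two independent replicates were averaged for each reported value. Library compounds were applied at a final 5 µM for 24 h to colorectal cancer cell lines stably expressing lentiviral TCF/Wnt firefly luciferase reporters. Firefly luciferase or CellTiterGlo luminescence from each well was normalised to the plate median.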

[2] = test system: HCT116; test: as above; settings: 5 µM; treatment time 24 h; reporter: TCF4/Wnt
How it was run: as §1

[3] = test system: SW480; test: as above; settings: 5 µM; treatment time 24 h; reporter: 7TFP
How it was run: as §1

[4] = test system: DLD1; test: TCF/Wnt firefly luciferase reporter signal relative to plate median (fraction of plate median); higher = higher Wnt reporter signal; settings: 5 µM; treatment time 24 h; reporter: 7TFP
How it was run: as §1

[5] = test system: SW480; test: as above; settings: 5 µM; treatment time 24 h; reporter: 7TFP
How it was run: as §1

| SMILES | cell viability [1] | cell viability [2] | cell viability [3] | TCF/Wnt firefly luciferase reporter signal [4] | TCF/Wnt firefly luciferase reporter signal [5] |
| --- | --- | --- | --- | --- | --- |
| CCOC(=O)[C@H](CCc1ccccc1)N[C@@H](C)C(=O)N1CCC[C@H]1C(=O)O | 0.971 ± 0.018 | 1.11 ± 0.085 | 1 ± 0.029 | 1.04 ± 0.035 | 0.994 ± 0.023 |
| c1ccc2[nH]c(-c3cscn3)nc2c1 | 1.02 ± 0.021 | 1.17 ± 0.035 | 1.02 | 1.32 ± 0.16 | 1.18 ± 0.028 |
| CN[C@@H]1[C@H](O[C@H]2[C@H](O[C@H]3[C@H](O)[C@@H](O)[C@H](NC(=N)N)[C@@H](O)[C@@H]3NC(=N)N)O[C@@H](C)[C@]2(O)CO)O[C@@H](CO)[C@H](O)[C@H]1O | 0.9855 ± 0.0078 | 1.13 ± 0.042 | 1.055 ± 0.0071 | 1.18 ± 0.071 | 1.11 |
| CC1(C)O[C@@H]2C[C@H]3[C@@H]4C[C@H](F)C5=CC(=O)CC[C@]5(C)[C@H]4[C@@H](O)C[C@]3(C)[C@]2(C(=O)CO)O1 | 1.01 ± 0.025 | 1.025 ± 0.0071 | 1.02 ± 0.047 | 0.949 ± 0.087 | 1.04 ± 0.073 |
| CC(C(=O)O)c1ccc(-c2ccccc2)c(F)c1 (stereo not given) | 1.09 ± 0.11 | 1.11 ± 0.078 | 1.04 | 1.07 ± 0.014 | 1.02 ± 0.035 |
| CCCCCCCCNC(C)C(O)c1ccc(SC(C)C)cc1 (stereo not given) | 0.978 ± 0.021 | 1.05 ± 0.042 | 1.02 ± 0.03 | 1.08 ± 0.099 | 1.09 ± 0.085 |
| CC(C)CCCCCCCCC1CC(=O)NC(CCC(=O)O)C(=O)NC(CC(C)C)C(=O)NC(CC(C)C)C(=O)NC(C(C)C)C(=O)NC(CC(=O)O)C(=O)NC(CC(C)C)C(=O)NC(CC(C)C)C(=O)O1 (stereo not given) [Surfactin B1] | 0.959 ± 0.072 | 0.925 ± 0.018 | 0.962 ± 0.038 | 0.92 ± 0.21 | 1.01 ± 0.015 |
| O=c1cc(-c2ccccc2)oc2cc(O)c(O)c(O)c12 | 1.08 ± 0.021 | 1.06 ± 0.042 | 1.12 ± 0.035 | 0.927 ± 0.073 | 1.02 ± 0.037 |
| Fc1ccc([C@@H]2CCNC[C@H]2COc2ccc3c(c2)OCO3)cc1 | 0.977 ± 0.021 | 1.02 ± 0.12 | 1.02 ± 0.021 | 1.1 ± 0.085 | 1.13 ± 0.042 |
| N[C@@H](CC(=O)N1CCn2c(nnc2C(F)(F)F)C1)Cc1cc(F)c(F)cc1F | 1.09 ± 0.042 | 0.997 ± 0.061 | 0.963 ± 0.041 | 0.95 ± 0.069 | 0.935 ± 0.081 |
| CCN(CC)C(=O)N1CCN(C)CC1 | 0.9275 ± 0.0035 | 0.89 ± 0.079 | 1.03 ± 0.021 | 0.981 ± 0.098 | 1.09 ± 0.021 |
| CC(C)[C@@H](C)/C=C/[C@@H](C)[C@H]1CC[C@H]2C3=CC=C4C[C@@H](O)CC[C@]4(C)[C@H]3CC[C@]12C | 1.05 ± 0.05 | 1.03 ± 0.14 | 1.14 ± 0.099 | 0.912 ± 0.079 | 1 ± 0.083 |
| CC(=O)Nc1ccc(OC(=O)c2ccccc2O)cc1 | 0.999 ± 0.016 | 0.989 ± 0.03 | 0.978 ± 0.074 | 1 ± 0.095 | 0.891 ± 0.043 |
| CC(=O)O[C@@H]1CC2C(C)(CC[C@H](O)C2(C)C)C2CC[C@]3(C)C(=CC(=O)O[C@H]3c3ccoc3)C21C (stereo partly drawn) [3beta-HYDROXYDEOXODIHYDRODEOXYGEDUNIN] | 1 ± 0.028 | 0.963 ± 0.081 | 1.02 ± 0.028 | 1.15 ± 0.12 | 1.12 ± 0.014 |
| OC(CCN1CCCCC1)(c1ccccc1)c1ccccc1 | 0.982 ± 0.068 | 0.916 ± 0.051 | 1.02 ± 0.014 | 0.834 ± 0.2 | 0.878 ± 0.019 |
| Cc1cccc(C(=O)O)c1O | 1.02 ± 0.039 | 0.934 ± 0.078 | 0.96 ± 0.0099 | 0.869 ± 0.12 | 0.922 ± 0.059 |
| CCCCCCCCCCCCCCCC(=O)OC/C=C(C)/C=C/C=C(C)/C=C/C1=C(C)CCCC1(C)C | 0.986 ± 0.048 | 1.07 ± 0.035 | 0.9965 ± 0.0021 | 0.885 ± 0.1 | 1.01 ± 0.073 |
| Cc1cc2nc3c(=O)[nH]c(=O)nc-3n(C[C@H](O)[C@H](O)[C@H](O)CO)c2cc1C | 0.984 ± 0.052 | 0.919 ± 0.051 | 0.974 ± 0.016 | 1.07 ± 0.035 | 0.907 ± 0.021 |
| CC(=O)O[C@H]1C[C@@H](OC(C)=O)C(C)(C)[C@@H]2C[C@@H](OC(C)=O)[C@@]3(C)C4=CC(=O)O[C@@H](c5ccoc5)[C@]4(C)CC[C@@H]3[C@@]12C | 1.01 ± 0.018 | 1.15 ± 0.092 | 1.05 ± 0.057 | 0.976 ± 0.011 | 0.997 ± 0.033 |
| C[C@]12CCC(=O)C=C1CC[C@@H]1[C@@H]2[C@@H](O)C[C@@]2(C)[C@H]1CC[C@]2(O)C(=O)COC(=O)CCC(=O)O | 1.07 ± 0.042 | 1.11 | 1.03 ± 0.035 | 1.01 ± 0.02 | 1 ± 0.099 |
| CO[C@H]1C[C@H](O[C@H]2[C@H](C)[C@@H](O[C@@H]3O[C@H](C)C[C@H](N(C)C)[C@H]3OC(C)=O)[C@@H](C)C[C@@]3(CO3)C(=O)[C@H](C)[C@@H](OC(C)=O)[C@@H](C)[C@@H](C)OC(=O)[C@@H]2C)O[C@@H](C)[C@@H]1OC(C)=O | 1.06 | 1.01 ± 0.19 | 0.956 ± 0.03 | 1.03 ± 0.11 | 0.945 ± 0.12 |
| Cc1scc2c1N(C(=O)CN1CCN(C)CC1)c1ccccc1NC2=O | 1.03 ± 0.073 | 1 ± 0.071 | 0.996 ± 0.034 | 0.984 ± 0.052 | 0.954 ± 0.04 |
| CC(=O)N1CCCC(N)C1=O (stereo not given) [N-Acetyl-3-amino-2-piperidinon] | 0.974 ± 0.079 | 0.871 ± 0.021 | 0.946 ± 0.015 | 0.821 ± 0.13 | 0.851 ± 0.044 |
| C#C[C@]1(O)CC[C@H]2[C@@H]3CCc4cc(OC)ccc4[C@H]3CC[C@@]21C | 0.952 ± 0.011 | 1.02 ± 0.021 | 0.986 ± 0.0085 | 0.981 ± 0.15 | 0.944 ± 0.059 |
| COc1ccc(-c2oc3c(CC=C(C)C)c(O[C@@H]4O[C@H](CO)[C@@H](O)[C@H](O)[C@H]4O)cc(O)c3c(=O)c2O[C@@H]2O[C@@H](C)[C@H](O)[C@@H](O)[C@H]2O)cc1 | 1.03 ± 0.014 | 1.1 ± 0.085 | 0.957 ± 0.048 | 0.977 ± 0.1 | 0.974 ± 0.03 |
| CN(C)CCCN1c2ccccc2CCc2ccc(Cl)cc21 | 1.04 | 0.984 ± 0.051 | 1.06 ± 0.021 | 1.06 ± 0.1 | 1.01 ± 0.055 |
| CC(C)c1nc(N(C)S(C)(=O)=O)nc(-c2ccc(F)cc2)c1/C=C/[C@@H](O)C[C@@H](O)CC(=O)O | 0.93 ± 0.11 | 0.9675 ± 0.00071 | 1.02 ± 0.014 | 0.984 ± 0.08 | 0.913 ± 0.15 |
| CC(C)C[C@@H]1NC(=O)[C@H](C)NC1=O [cyclo(alanylleucyl)] | 0.998 ± 0.046 | 1.02 ± 0.11 | 0.998 ± 0.045 | 0.994 ± 0.0028 | 0.987 ± 0.1 |
| CC(=O)O[C@@H]1C[C@@]2(C)C(CC[C@@H]2C(C)=O)C2CCC3=CC(=O)CC[C@]3(C)C21 (stereo not given in full) | 0.943 ± 0.019 | 1.09 ± 0.042 | 0.976 ± 0.024 | 1.02 ± 0.031 | 0.965 ± 0.033 |

From the supplement of paper PMC6522484
